Potency and outcome data for 38 compounds are collected here from PubChem BioAssay (Tox21).

Each structure is given as a SMILES string. Results filed as inconclusive are left out. Entries that show only a call come without a potency. Active and inactive are the calls of the source. Unless noted, calls come from the whole dose curve.

Sequence of Thyrotropin receptor (Homo sapiens) (P16473 whole entry, looked up): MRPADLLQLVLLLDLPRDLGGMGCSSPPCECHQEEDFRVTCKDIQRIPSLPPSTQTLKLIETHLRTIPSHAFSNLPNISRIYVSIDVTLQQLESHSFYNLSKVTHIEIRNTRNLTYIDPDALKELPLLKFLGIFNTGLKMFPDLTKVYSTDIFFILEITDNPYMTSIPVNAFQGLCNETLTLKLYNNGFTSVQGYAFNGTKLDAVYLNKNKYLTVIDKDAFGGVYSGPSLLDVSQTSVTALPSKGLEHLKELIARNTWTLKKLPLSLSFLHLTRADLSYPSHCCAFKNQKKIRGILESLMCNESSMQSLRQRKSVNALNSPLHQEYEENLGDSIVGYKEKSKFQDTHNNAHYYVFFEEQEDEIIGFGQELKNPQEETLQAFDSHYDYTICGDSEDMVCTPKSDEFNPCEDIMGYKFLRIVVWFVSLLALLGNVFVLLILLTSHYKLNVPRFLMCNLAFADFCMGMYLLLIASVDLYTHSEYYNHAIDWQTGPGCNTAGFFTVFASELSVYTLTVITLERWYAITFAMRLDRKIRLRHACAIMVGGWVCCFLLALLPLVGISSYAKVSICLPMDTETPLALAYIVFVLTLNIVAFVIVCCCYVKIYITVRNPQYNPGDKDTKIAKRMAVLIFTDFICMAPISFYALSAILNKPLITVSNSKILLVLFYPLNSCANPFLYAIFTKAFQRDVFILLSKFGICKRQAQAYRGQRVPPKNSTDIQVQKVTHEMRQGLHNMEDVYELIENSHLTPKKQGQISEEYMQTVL

For one experiment, the target named is Thyrotropin receptor (Homo sapiens) (UniProt P16473). Briefly: qHTS assay to identify small molecule agonists of the thyroid stimulating hormone receptor (TSHR) signaling pathway (AID 1224843). Note: nearly all actives have a fitted effect of over 45% in size. Conditions: TSHR-HEK293 cells, cAMP HTRF, agonist mode, 30 min; series mostly up to 92.4 µM. The method in brief:
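Using 15 concentrations per compound in triplicate, cAMP production was monitored in TSHR-HEK293 cells after 30 min compound incubation at RT; HTRF reagents followed, with fluorescence intensity recorded after 1 h.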
(In qHTS, concentration-response curves come from the screen itself.)
Take `CN(C)CCc1c[nH]c2ccc(C[C@H]3COC(=O)N3)cc12`: the Potency result was “inactive”.
Same read-out and setting: the result for `CCCCCCCCCCCCCCCC/C=C/C1CC(=O)OC1=O` (stereo unspecified) reads “inactive”; that for `C/C(Cl)=C/CCl`, “inactive”.
The same measure, in the same setting: the result for `CCO/C=C1\N=C(c2ccccc2)OC1=O` reads “inactive”.
The same measure, in the same setting: then `CCCC(=O)C(CC)Sc1ccoc1C` (stereo unspecified), with “inactive”; and `COc1cc(NS(=O)(=O)c2ccc(N)cc2)ncn1`, with “inactive”; and `CCCCN=C(N)N=C(N)N`, with “inactive”.
For `N#Cc1cc(NC(=O)C(=O)O)c(Cl)c(NC(=O)C(=O)O)c1`, the Potency entry was “inactive”.
Same read-out and setting: the result for `C=CCN(CC=C)CC=C` reads “inactive”.
Take `O=C(OOC(=O)c1ccccc1)c1ccccc1`: the Potency result was “inactive”.
On the same count and under the same terms, then `CCN(CC)CC(=O)Oc1ccc(NC(C)=O)cc1`, with “inactive”.
On the same count and under the same terms, the result for `C/C=C/C(=O)CCCC` reads “inactive”.
As to `OCCC(F)(F)C(F)(F)C(F)(F)C(F)(F)C(F)(F)C(F)(F)F`, the Potency result was “inactive”.
As to `O=C1c2ccccc2C(=O)N1CO`, the Potency result is “inactive”.

Test system in another experiment: not listed separately
Briefly: qHTS assay to identify small molecule agonists of the hypoxia (HIF-1) signaling pathway - cell viability counter screen (AID 1224844). Note: nearly all actives have a fitted effect of over 50% in size. The settings on record: HRE-bla ME-180 viability, CellTiter-Glo luminescence, 17 h; series mostly up to 76.8 µM. The method in brief: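 HRE-bla ME-180; 0.5% dFBS; cpd 17 h, 37C, 5% CO2; CellTiter-Glo lum., 30 min RT, post-FRET read, same wells.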
Consider `CCOC(=O)CC`, for which the call was inactive.
Regarding `Cc1cc2c(cc1CC(=O)c1sccc1S(=O)(=O)Nc1onc(C)c1Cl)OCO2`, the call was inactive.
The same measure, in the same setting: then `C=CCOC(=O)CCCCCCCC`, with “inactive”.
The same measure, in the same setting: then `CCCCCCCCCCCBr`, with “inactive”.
With `CCOC(=O)c1ccc(N(C)C)cc1`, the outcome was inactive.
Same read-out and setting: then `CCCCCCC(O)CO` (stereo unspecified), with “inactive”; and `O=Cc1ccccc1S(=O)(=O)O`, with “inactive”.
On the same count and under the same terms, the result for `COc1cc(OC)cc(OC)c1` reads “inactive”.
As for `Cc1ccc2cccnc2c1`, the outcome was inactive.
The same measure, in the same setting: the result for `CC(=O)OCC(=O)[C@@]1(O)CC[C@H]2[C@@H]3CCC4=CC(=O)C=C[C@]4(C)[C@H]3[C@@H](O)C[C@@]21C` reads “inactive”.
The same measure, in the same setting: the result for `O=S(=O)(O)c1ccc(Cl)cc1` reads “inactive”; that for `O=P(O)(O)C(O)(Cc1cccnc1)P(=O)(O)O`, “inactive”; that for `COC(=O)c1ccccc1Cl`, “inactive”.
Same read-out and setting: the result for `CC1(C)C(=O)C(C)(C)C1=O` reads “inactive”.
With `O=S(=O)(O)CC(O)CCl` (stereo unspecified), the outcome was inactive.
Same read-out and setting: then `CCOC(=O)COc1ccc2c(C)c(CCN(CC)CC)c(=O)oc2c1Cl`, with “inactive”.

Test system in another experiment: not listed separately
Briefly: qHTS assay to identify small molecule agonists of H2AX (AID 1224845; active = well fitted activation curve with a large enough effect in the signal ratio in the repeat runs, not every such curve was filed as active; the % refers to the signal ratio). The settings on record: CHO-K1 phospho-H2AX Ser139 HTRF, 3 h; series mostly up to 154 µM. The procedure, abridged: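 Wild-type CHO-K1 cells plated overnight, then exposed 3 hr at 37C to compounds at 15 concentrations (0.76% DMSO). Lysed, then HTRF anti-pH2AX(S139)-cryptate/anti-H2AX-d2 detection after 24 hr at room temperature; emissions 665 and 620 nm.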
`CN(C)CCc1c[nH]c2ccc(C[C@H]3COC(=O)N3)cc12`: the outcome was inactive.
For the compound `CCOC(=O)CC`, the outcome was inactive.
Still for that read-out and setting: the result for `COC(=O)c1c(C)cc(O)c(C)c1O` reads “inactive”; that for `O=C(O)COc1ccc2ccccc2c1`, “inactive”.
Take `Cc1cc2c(cc1CC(=O)c1sccc1S(=O)(=O)Nc1onc(C)c1Cl)OCO2`: the compound was classed as inactive.
On the same count and under the same terms, the result for `C=CCOC(=O)CCCCCCCC` reads “inactive”.
On the same count and under the same terms, then `C/C(Cl)=C/CCl`, with “inactive”.
Still for that read-out and setting: the result for `CCOC(=O)CN1CCCC1=O` reads “inactive”; that for `CCCCCCCCCCCBr`, “inactive”.
Regarding `CCO/C=C1\N=C(c2ccccc2)OC1=O`, the compound was classed as inactive.
Still for that read-out and setting: then `CCOC(=O)c1ccc(N(C)C)cc1`, with “inactive”; and `CCCC(=O)C(CC)Sc1ccoc1C` (stereo unspecified), with “inactive”; and `COc1cc(NS(=O)(=O)c2ccc(N)cc2)ncn1`, with “inactive”.
On the same count and under the same terms, the result for `CCCCCCC(O)CO` (stereo unspecified) reads “inactive”.
On the same count and under the same terms, the result for `O=Cc1ccccc1S(=O)(=O)O` reads “inactive”; that for `COc1cc(OC)cc(OC)c1`, “inactive”; that for `Cc1ccc2cccnc2c1`, “inactive”.
Take `CC(=O)OCC(=O)[C@@]1(O)CC[C@H]2[C@@H]3CCC4=CC(=O)C=C[C@]4(C)[C@H]3[C@@H](O)C[C@@]21C`: the compound was classed as inactive.
The same measure, in the same setting: then `CC[N+](C)(CC)CC`, with “inactive”.
On the same count and under the same terms, then `O=S(=O)(O)c1ccc(Cl)cc1`, with “inactive”; and `CC1=C(O)C(=O)CO1`, with “inactive”.
Same read-out and setting: the result for `O=P(O)(O)C(O)(Cc1cccnc1)P(=O)(O)O` reads “inactive”; that for `COC(=O)c1ccccc1Cl`, “inactive”; that for `N#Cc1ccccc1C#N`, “inactive”.
Consider `CC1(C)C(=O)C(C)(C)C1=O`, for which the result was inactive.
`N#Cc1cc(NC(=O)C(=O)O)c(Cl)c(NC(=O)C(=O)O)c1`: the compound was classed as inactive.
For `C=CCN(CC=C)CC=C`, the result was inactive.
With `O=C(OOC(=O)c1ccccc1)c1ccccc1`, the call was inactive.
Same read-out and setting: then `CCOC(=O)COc1ccc2c(C)c(CCN(CC)CC)c(=O)oc2c1Cl`, with “inactive”; and `CCN(CC)CC(=O)Oc1ccc(NC(C)=O)cc1`, with “inactive”; and `Nc1ccc(C(=O)NCC(=O)O)cc1`, with “inactive”.
Still for that read-out and setting: the result for `COC(C)(C)CC(C)=O` reads “inactive”; that for `C/C=C/C(=O)CCCC`, “inactive”; that for `OCCC(F)(F)C(F)(F)C(F)(F)C(F)(F)C(F)(F)C(F)(F)F`, “inactive”.
As for `O=C1c2ccccc2C(=O)N1CO`, the compound was called inactive.

Test system in the next experiment: not listed separately
In words: qHTS assay to identify small molecule agonists of the hypoxia (HIF-1) signaling pathway (AID 1224846; active = well fitted activation curve with a large enough effect in the signal ratio in the repeat runs, not every such curve was filed as active; the % refers to the signal ratio). The settings on record: HRE-bla ME-180 cells, beta-lactamase ratio, 17 h; series mostly up to 76.8 µM. The procedure, abridged: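 Reporter induction in HRE-bla ME-180 cells is taken as agonism: cells sit 5 hrs after plating, receive compounds or DMSO only, incubate 17 hrs at 37C under 5% CO2, and are loaded with CCF4-AM for beta-lactamase FRET measurement.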
With `CN(C)CCc1c[nH]c2ccc(C[C@H]3COC(=O)N3)cc12`, the outcome was inactive.
Take `CCOC(=O)CC`: the result was inactive.
Same read-out and setting: the result for `CCCCCCCCCCCCCCCC/C=C/C1CC(=O)OC1=O` (stereo unspecified) reads “inactive”; that for `COC(=O)c1c(C)cc(O)c(C)c1O`, “inactive”.
Same read-out and setting: then `O=C(O)COc1ccc2ccccc2c1`, with “inactive”; and `Cc1cc2c(cc1CC(=O)c1sccc1S(=O)(=O)Nc1onc(C)c1Cl)OCO2`, with “inactive”; and `C=CCOC(=O)CCCCCCCC`, with “inactive”.
The same measure, in the same setting: then `C/C(Cl)=C/CCl`, with “inactive”; and `CCOC(=O)CN1CCCC1=O`, with “inactive”.
As for `CCCCCCCCCCCBr`, the result was inactive.
The same measure, in the same setting: then `CCO/C=C1\N=C(c2ccccc2)OC1=O`, with “inactive”; and `CCOC(=O)c1ccc(N(C)C)cc1`, with “inactive”; and `CCCC(=O)C(CC)Sc1ccoc1C` (stereo unspecified), with “inactive”.
Same read-out and setting: the result for `CCCCCCC(O)CO` (stereo unspecified) reads “inactive”.
On the same count and under the same terms, the result for `O=Cc1ccccc1S(=O)(=O)O` reads “inactive”; that for `COc1cc(OC)cc(OC)c1`, “inactive”.
For `Cc1ccc2cccnc2c1`, the outcome was inactive.
With `CC[N+](C)(CC)CC`, the outcome was inactive.
As for `CCCCN=C(N)N=C(N)N`, the outcome was inactive.
With `O=S(=O)(O)c1ccc(Cl)cc1`, the outcome was inactive.
On the same count and under the same terms, then `CC1=C(O)C(=O)CO1`, with “inactive”; and `O=P(O)(O)C(O)(Cc1cccnc1)P(=O)(O)O`, with “inactive”; and `COC(=O)c1ccccc1Cl`, with “inactive”.
Same read-out and setting: the result for `N#Cc1ccccc1C#N` reads “inactive”.
The same measure, in the same setting: then `CC1(C)C(=O)C(C)(C)C1=O`, with “inactive”; and `N#Cc1cc(NC(=O)C(=O)O)c(Cl)c(NC(=O)C(=O)O)c1`, with “inactive”; and `O=S(=O)(O)CC(O)CCl` (stereo unspecified), with “inactive”.
On to `C=CCN(CC=C)CC=C`, for which the outcome was inactive.
The same measure, in the same setting: then `O=C(OOC(=O)c1ccccc1)c1ccccc1`, with “inactive”; and `CCOC(=O)COc1ccc2c(C)c(CCN(CC)CC)c(=O)oc2c1Cl`, with “inactive”; and `CCN(CC)CC(=O)Oc1ccc(NC(C)=O)cc1`, with “inactive”.
`Nc1ccc(C(=O)NCC(=O)O)cc1`: the outcome was inactive.
Same read-out and setting: then `COC(C)(C)CC(C)=O`, with “inactive”.
On the same count and under the same terms, then `C/C=C/C(=O)CCCC`, with “inactive”.
The same measure, in the same setting: the result for `OCCC(F)(F)C(F)(F)C(F)(F)C(F)(F)C(F)(F)C(F)(F)F` reads “inactive”; that for `O=C1c2ccccc2C(=O)N1CO`, “inactive”.
